According to ChEMBL document CHEMBL2218924, “A broad activity screen in support of a chemogenomic map for kinase signalling research and drug discovery” (Biochem J, 2013):

What follows are molecules tested against Death-associated protein kinase 1 (Homo sapiens) (UniProt P53355). Conditions: at 1 µM.
Sequence of Death-associated protein kinase 1 (Homo sapiens) (P53355 whole entry, looked up): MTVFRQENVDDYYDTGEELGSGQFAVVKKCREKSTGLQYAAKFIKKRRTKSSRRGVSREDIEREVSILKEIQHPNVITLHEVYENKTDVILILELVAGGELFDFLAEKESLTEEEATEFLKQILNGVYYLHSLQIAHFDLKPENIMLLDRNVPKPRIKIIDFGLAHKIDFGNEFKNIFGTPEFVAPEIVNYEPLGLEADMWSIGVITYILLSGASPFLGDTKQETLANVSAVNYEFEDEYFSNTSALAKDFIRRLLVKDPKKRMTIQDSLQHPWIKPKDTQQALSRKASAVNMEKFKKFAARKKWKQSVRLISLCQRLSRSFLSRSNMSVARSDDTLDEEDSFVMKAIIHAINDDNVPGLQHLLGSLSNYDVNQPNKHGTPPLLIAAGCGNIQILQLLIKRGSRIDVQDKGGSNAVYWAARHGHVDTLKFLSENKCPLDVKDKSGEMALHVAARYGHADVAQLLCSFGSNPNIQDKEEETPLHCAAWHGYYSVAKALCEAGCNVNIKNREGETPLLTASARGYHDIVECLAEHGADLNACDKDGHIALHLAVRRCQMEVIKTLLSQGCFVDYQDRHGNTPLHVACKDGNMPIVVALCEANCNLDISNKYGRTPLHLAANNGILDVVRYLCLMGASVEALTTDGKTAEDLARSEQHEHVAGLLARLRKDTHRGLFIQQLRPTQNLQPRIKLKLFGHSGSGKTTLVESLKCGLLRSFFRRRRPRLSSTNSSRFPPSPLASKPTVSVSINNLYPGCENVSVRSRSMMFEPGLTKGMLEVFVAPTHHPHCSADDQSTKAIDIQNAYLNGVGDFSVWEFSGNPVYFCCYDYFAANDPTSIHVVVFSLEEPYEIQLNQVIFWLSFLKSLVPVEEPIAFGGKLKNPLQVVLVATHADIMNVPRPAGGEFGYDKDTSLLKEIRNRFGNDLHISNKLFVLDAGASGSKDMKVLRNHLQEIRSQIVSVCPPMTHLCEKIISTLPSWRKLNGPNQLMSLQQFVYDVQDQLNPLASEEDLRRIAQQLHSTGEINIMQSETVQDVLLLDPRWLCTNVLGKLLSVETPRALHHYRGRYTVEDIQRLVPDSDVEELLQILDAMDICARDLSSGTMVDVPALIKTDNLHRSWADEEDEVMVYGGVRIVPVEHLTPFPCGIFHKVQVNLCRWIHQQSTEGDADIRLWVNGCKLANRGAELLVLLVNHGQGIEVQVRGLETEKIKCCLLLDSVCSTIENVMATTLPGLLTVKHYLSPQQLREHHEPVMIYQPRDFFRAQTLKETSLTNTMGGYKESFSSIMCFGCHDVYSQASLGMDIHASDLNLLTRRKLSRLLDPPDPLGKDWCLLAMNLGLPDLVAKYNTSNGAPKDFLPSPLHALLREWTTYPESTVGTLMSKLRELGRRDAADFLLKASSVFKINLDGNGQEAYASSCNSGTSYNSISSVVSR

| SMILES | residual activity |
| --- | --- |
| CC(C)(C)c1cc(C=C(C#N)C#N)cc(Br)c1O | 101% |
| COc1ccc2c(c1)/C(=C/c1cnc[nH]1)C(=O)N2 | 100% |
| N/C(=N\[N+](=O)[O-])N/N=C\c1ccc(-c2cccc([N+](=O)[O-])c2)o1 | 93% |
| O=C1NC(=O)/C(=C/c2ccc3c(c2)OC(F)(F)O3)S1 | 98% |
| N#C/C(=C(\N)Sc1ccc(N)cc1)c1ccccc1C(F)(F)F | 84% |
| CC(C)[C@H](CO)Nc1nc(Nc2cccc(Cl)c2)c2ncn(C(C)C)c2n1 | 87% |
| COc1cc(OC)c(/C=C2\C(=O)Nc3ccccc32)c(OC)c1 | 84% |
| O=C(NC(NC(=S)Nc1ccc(F)c([N+](=O)[O-])c1)C(Cl)(Cl)Cl)C(c1ccccc1)c1ccccc1 (stereo unspecified) | 90% |
| Cn1c2ccccc2c2c3c(c4c5ccccc5n(CCC#N)c4c21)CNC3=O | 101% |
| COc1ccc2c(c[n+](C)c3c4cc5c(cc4ccc23)OCO5)c1OC | 94% |
| O=C1NC(=O)c2cc(Nc3ccc(F)cc3)c(Nc3ccc(F)cc3)cc21 | 87% |
| NC(=O)c1ccc2[nH]c(-c3ccc(Oc4ccc(Cl)cc4)cc3)nc2c1 | 93% |
| Cc1ccc(NC2=CC(=O)c3sc(C)nc3C2=O)cc1 | 87% |
| O=c1[nH]c2ccccc2n1C1CCN(Cc2ccc(-c3nc4cc5[nH]cnc5cc4nc3-c3ccccc3)cc2)CC1 | 93% |
| c1cc(-c2cnn3cc(-c4ccc(OCCN5CCCCC5)cc4)cnc23)ccn1 | 76% |
| O=C1NC(=O)/C(=C\c2ccc3nccnc3c2)S1 | 87% |
| O=c1c2ccccc2[nH]c(=S)n1CCN1CCC(=C(c2ccc(F)cc2)c2ccc(F)cc2)CC1 | 106% |
| CCn1cnc2c(Nc3cccc(Cl)c3)nc(N[C@@H]3CCCC[C@@H]3N)nc21 | 96% |
| COC(=O)[C@@]1(O)C[C@H]2O[C@]1(C)n1c3ccccc3c3c4c(c5c6ccccc6n2c5c31)C(=O)NC4 | 48% |
| C[S+]([O-])c1ccc(-c2nc(-c3ccc(F)cc3)c(-c3ccncc3)[nH]2)cc1 (stereo unspecified) | 85% |
| COc1cc2nccc(Oc3ccc(NC(=O)Nc4cc(C)on4)c(Cl)c3)c2cc1OC | 105% |
| O=C1Nc2ccc3ncsc3c2/C1=C/c1c[nH]cn1 | 85% |
| CSc1nc(-c2ccc(F)cc2)c(-c2ccnc(NC(C)c3ccccc3)c2)[nH]1 (stereo unspecified) | 91% |
| NC(=O)Nc1sc(-c2ccc(F)cc2)cc1C(N)=O | 83% |
| CCc1nc(-c2ccc(OC)cc2)[nH]c1-c1ccncc1 | 101% |
| CC(C)N(CCC(=O)c1ccc2ccccc2c1)Cc1ccccc1 | 86% |
| N#Cc1c(NC(=O)c2cccc3ccccc23)sc2c1CCCC2 | 93% |
| O=[N+]([O-])/C=C/c1ccc2c(c1)OCO2 | 85% |
| O=C1NC(=O)c2c1c1c3ccccc3n3c1c1c2c2ccccc2n1C1CCC3O1 | 49% |
| COc1cc2ncnc(Nc3ccc(OCc4ccccc4)cc3)c2cc1OC | 94% |

What follows are molecules tested against Death-associated protein kinase 1 (Homo sapiens) (UniProt P53355). Conditions: at 10 µM.

| SMILES | residual activity |
| --- | --- |
| COc1ccc2c(c1)/C(=C/c1cnc[nH]1)C(=O)N2 | 97% |
| N/C(=N\[N+](=O)[O-])N/N=C\c1ccc(-c2cccc([N+](=O)[O-])c2)o1 | 89% |
| COc1cc(OC)c(/C=C2\C(=O)Nc3ccccc32)c(OC)c1 | 81% |
| COc1ccc2c(c[n+](C)c3c4cc5c(cc4ccc23)OCO5)c1OC | 71% |
| O=c1[nH]c2ccccc2n1C1CCN(Cc2ccc(-c3nc4cc5[nH]cnc5cc4nc3-c3ccccc3)cc2)CC1 | 95% |
| c1cc(-c2cnn3cc(-c4ccc(OCCN5CCCCC5)cc4)cnc23)ccn1 | 84% |
| CCn1cnc2c(Nc3cccc(Cl)c3)nc(N[C@@H]3CCCC[C@@H]3N)nc21 | 85% |
| COC(=O)[C@@]1(O)C[C@H]2O[C@]1(C)n1c3ccccc3c3c4c(c5c6ccccc6n2c5c31)C(=O)NC4 | 10% |
| C[S+]([O-])c1ccc(-c2nc(-c3ccc(F)cc3)c(-c3ccncc3)[nH]2)cc1 (stereo unspecified) | 84% |
| O=C1Nc2ccc3ncsc3c2/C1=C/c1c[nH]cn1 | 63% |
| CCc1nc(-c2ccc(OC)cc2)[nH]c1-c1ccncc1 | 100% |
| O=[N+]([O-])/C=C/c1ccc2c(c1)OCO2 | 90% |
| O=C1NC(=O)c2c1c1c3ccccc3n3c1c1c2c2ccccc2n1C1CCC3O1 | 60% |
| COc1cc2ncnc(Nc3ccc(OCc4ccccc4)cc3)c2cc1OC | 100% |

The molecules below were run against Death-associated protein kinase 2 (Homo sapiens) (UniProt Q9UIK4). Conditions: at 1 µM.
Sequence of Death-associated protein kinase 2 (Homo sapiens) (Q9UIK4 whole entry, looked up): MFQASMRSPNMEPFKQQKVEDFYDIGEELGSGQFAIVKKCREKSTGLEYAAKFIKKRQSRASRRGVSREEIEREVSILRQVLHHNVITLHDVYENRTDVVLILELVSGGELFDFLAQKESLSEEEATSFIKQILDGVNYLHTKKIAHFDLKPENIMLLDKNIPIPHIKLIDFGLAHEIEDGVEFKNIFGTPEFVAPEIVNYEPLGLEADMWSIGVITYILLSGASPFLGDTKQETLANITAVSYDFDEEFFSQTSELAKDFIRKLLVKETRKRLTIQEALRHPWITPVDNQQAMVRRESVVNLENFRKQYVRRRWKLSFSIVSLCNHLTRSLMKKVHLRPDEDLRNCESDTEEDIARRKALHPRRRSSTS

| SMILES | residual activity |
| --- | --- |
| CC(C)(C)c1cc(C=C(C#N)C#N)cc(Br)c1O | 104% |
| COc1cc(OC)c(/C=C2\C(=O)Nc3ccccc32)c(OC)c1 | 100% |
| COc1ccc2c(c[n+](C)c3c4cc5c(cc4ccc23)OCO5)c1OC | 99% |
| O=c1[nH]c2ccccc2n1C1CCN(Cc2ccc(-c3nc4cc5[nH]cnc5cc4nc3-c3ccccc3)cc2)CC1 | 98% |
| CCn1cnc2c(Nc3cccc(Cl)c3)nc(N[C@@H]3CCCC[C@@H]3N)nc21 | 92% |
| COC(=O)[C@@]1(O)C[C@H]2O[C@]1(C)n1c3ccccc3c3c4c(c5c6ccccc6n2c5c31)C(=O)NC4 | 12% |
| O=C1c2ccccc2-c2nc3nnnn3nc21 | 101% |
| C[S+]([O-])c1ccc(-c2nc(-c3ccc(F)cc3)c(-c3ccncc3)[nH]2)cc1 (stereo unspecified) | 90% |
| O=C1Nc2ccc3ncsc3c2/C1=C/c1c[nH]cn1 | 71% |
| O=[N+]([O-])/C=C/c1ccc2c(c1)OCO2 | 95% |
| O=C1NC(=O)c2c1c1c3ccccc3n3c1c1c2c2ccccc2n1C1CCC3O1 | 54% |
| COc1cc2ncnc(Nc3ccc(OCc4ccccc4)cc3)c2cc1OC | 104% |
